For some of these results: Measured potencies and affinities stand elsewhere.
How the values were obtained:
Set-up in all cases: scale not given: direction of the effect not stated beside the values
[1] = molecular target: Protein translocase subunit SecA (Escherichia coli (strain K12)) (UniProt P10408); assay: Assay to Identify E. coli SecA ATPase Inhibitors; type: functional; conditions: 30 µM
[2] = molecular target: T1, Ubiquitin-activating enzyme e1, putative (Leishmania donovani (strain BPK282A1)) (UniProt E9BSI1); assay: Leishmania donovani Ubiquitin Activating Enzyme (LdE1); type: functional; conditions: 30 µM
T1 sequence (whole entry): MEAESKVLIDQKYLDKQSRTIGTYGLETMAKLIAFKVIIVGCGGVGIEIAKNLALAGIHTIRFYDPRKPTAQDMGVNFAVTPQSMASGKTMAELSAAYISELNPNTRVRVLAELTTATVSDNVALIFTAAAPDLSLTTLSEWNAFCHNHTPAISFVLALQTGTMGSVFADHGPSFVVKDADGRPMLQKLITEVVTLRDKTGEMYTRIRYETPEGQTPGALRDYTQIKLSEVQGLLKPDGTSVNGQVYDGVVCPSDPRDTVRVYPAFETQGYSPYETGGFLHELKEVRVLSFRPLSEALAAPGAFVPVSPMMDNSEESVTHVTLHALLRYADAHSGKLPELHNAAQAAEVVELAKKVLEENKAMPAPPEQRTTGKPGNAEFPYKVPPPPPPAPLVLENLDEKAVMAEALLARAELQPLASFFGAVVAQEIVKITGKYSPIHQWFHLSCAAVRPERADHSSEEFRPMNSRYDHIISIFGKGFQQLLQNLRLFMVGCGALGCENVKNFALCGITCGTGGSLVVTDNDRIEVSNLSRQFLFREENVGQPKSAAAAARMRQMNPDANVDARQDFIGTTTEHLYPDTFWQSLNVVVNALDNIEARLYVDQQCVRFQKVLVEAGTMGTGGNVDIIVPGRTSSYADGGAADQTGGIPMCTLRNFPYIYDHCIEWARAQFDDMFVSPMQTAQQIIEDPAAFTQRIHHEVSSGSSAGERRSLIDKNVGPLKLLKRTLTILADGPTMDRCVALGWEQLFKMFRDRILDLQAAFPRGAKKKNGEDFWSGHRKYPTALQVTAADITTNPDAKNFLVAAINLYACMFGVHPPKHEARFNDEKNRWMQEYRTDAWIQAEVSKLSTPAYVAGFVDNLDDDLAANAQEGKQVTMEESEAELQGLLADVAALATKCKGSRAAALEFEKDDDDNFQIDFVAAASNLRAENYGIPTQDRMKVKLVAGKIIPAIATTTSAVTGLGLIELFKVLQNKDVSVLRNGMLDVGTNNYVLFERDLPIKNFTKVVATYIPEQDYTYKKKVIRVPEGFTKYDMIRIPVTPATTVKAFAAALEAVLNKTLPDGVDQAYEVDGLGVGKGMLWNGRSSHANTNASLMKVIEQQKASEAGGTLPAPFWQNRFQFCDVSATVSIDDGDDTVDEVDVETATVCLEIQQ

[3] = molecular target: AMP-activated protein kinase, AMPK (Homo sapiens) (UniProt P54646+O43741+P54619+Q9UGJ0+Q9Y478+Q13131+Q9UGI9); assay: AMP-dependent Kinase enzyme assay. An in vitro enzyme assay that detects ADP turnover that is directly proportional to AMPK activity. This uses naive AMPK that is activated during the assay with MK-8722; type: functional; conditions: 30 µM
[4] = molecular target: Sialic acid-binding Ig-like lectin 9 (Homo sapiens) (UniProt Q9Y336); assay: Hs-Siglec9 ALPHAscreen SOP 20170721; conditions: 10 µM
Sequence of Sialic acid-binding Ig-like lectin 9 (Homo sapiens) (Q9Y336 whole entry): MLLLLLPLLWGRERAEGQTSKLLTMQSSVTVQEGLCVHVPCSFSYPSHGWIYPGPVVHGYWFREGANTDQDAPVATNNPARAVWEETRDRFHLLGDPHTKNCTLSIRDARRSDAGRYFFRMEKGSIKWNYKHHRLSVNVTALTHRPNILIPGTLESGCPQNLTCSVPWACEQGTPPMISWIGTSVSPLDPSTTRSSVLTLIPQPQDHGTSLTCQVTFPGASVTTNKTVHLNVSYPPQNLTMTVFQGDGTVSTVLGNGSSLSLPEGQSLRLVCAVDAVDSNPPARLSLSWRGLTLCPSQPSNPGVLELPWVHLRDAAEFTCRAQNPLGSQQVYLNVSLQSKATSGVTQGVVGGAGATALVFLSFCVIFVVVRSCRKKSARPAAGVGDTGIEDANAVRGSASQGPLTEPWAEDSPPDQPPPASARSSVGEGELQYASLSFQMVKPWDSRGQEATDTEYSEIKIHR

Trypanosoma cruzi = assay: Trypanosoma cruzi phosphomannomutase and mannose-1-phosphate guanylyltransferase assay; type: functional; conditions: 10 µM
[5] = molecular target: T2, Arginase-2, mitochondrial (Homo sapiens) (UniProt P78540); assay: in vitro enzyme assay to detect the production of urea directly proportional to the activity of Arginase II; type: functional; conditions: 33.3 µM; note: in the data most compounds retested in dose-response had high values
T2 sequence (whole entry): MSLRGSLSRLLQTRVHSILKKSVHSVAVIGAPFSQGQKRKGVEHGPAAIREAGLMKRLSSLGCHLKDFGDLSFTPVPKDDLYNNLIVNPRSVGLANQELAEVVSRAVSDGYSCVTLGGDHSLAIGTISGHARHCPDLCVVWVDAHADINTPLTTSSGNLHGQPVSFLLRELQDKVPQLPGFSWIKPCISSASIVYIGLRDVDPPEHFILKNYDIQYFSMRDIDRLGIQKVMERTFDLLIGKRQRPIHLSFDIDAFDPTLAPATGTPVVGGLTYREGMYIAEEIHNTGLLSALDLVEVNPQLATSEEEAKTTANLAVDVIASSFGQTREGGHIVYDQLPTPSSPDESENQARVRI

[6] = molecular target: T3, Proteasome subunit beta (Trypanosoma cruzi) (UniProt O96673); assay: Trypanosoma cruzi proteasome chymotrypsin-like activity (TcProtChymo) assay.; note: in the data most compounds retested in dose-response had high values; type: functional; conditions: 9.37 µM
T3 sequence (whole entry): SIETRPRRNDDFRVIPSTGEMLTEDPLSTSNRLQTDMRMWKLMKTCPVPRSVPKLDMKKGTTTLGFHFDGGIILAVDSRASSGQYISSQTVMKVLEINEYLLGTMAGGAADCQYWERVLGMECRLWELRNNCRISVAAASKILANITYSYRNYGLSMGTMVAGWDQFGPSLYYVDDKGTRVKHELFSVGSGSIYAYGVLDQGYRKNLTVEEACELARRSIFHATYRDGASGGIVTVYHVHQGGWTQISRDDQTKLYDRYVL

Homo sapiens = species: Homo sapiens; assay: To identify inhibition of the IFN signalling (Jak-Stat) pathway via expression of an eGFP reporter gene under the control of an IFN-stimulated response element (ISRE) containing MxA promoter.; type: functional; conditions: 30 µM
[7] = molecular target: T4, Tyrosyl-tRNA synthetase, putative (Trypanosoma cruzi (strain CL Brener)) (UniProt Q4DSP6); assay: Trypanosoma cruzi tyrosyl tRNA synthetase (TcYRS) _High Tyrosine SOP; type: functional; conditions: 30 µM; note: in the data most compounds retested in dose-response had high values
T4 sequence (whole entry): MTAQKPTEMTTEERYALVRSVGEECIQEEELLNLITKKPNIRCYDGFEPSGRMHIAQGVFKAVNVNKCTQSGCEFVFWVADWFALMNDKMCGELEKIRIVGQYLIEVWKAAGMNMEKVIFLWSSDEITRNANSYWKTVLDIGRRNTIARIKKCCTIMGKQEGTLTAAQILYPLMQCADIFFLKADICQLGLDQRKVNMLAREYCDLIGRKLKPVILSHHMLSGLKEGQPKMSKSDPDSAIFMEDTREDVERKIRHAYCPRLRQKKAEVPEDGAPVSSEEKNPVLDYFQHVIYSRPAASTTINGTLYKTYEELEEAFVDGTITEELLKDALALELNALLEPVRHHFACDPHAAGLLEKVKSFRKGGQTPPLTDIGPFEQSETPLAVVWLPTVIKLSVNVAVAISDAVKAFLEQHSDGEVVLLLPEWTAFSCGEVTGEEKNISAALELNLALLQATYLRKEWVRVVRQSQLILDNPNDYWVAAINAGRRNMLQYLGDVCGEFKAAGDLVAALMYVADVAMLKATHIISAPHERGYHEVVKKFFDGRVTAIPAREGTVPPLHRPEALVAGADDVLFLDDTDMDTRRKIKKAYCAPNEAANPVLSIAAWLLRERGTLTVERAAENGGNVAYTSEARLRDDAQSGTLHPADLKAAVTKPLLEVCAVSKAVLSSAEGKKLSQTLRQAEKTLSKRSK

[8] = molecular target: T4, Tyrosyl-tRNA synthetase, putative (Trypanosoma cruzi (strain CL Brener)); assay: Trypanosoma cruzi tyrosyl tRNA synthetase (TcYRS) SOP; type: functional; conditions: 30 µM
[9] = molecular target: Chromo domain-containing protein 1 (Saccharomyces cerevisiae (strain ATCC 204508 / S288c) (Baker's yeast)) (UniProt P32657); assay: ScCHD-1 Enzyme Inhibition Assay; type: functional; conditions: 30 µM; note: in the data most compounds retested in dose-response had high values
Sequence of Chromo domain-containing protein 1 (Saccharomyces cerevisiae (strain ATCC 204508 / S288c) (Baker's yeast)) (P32657 whole entry, the tested form may be a part): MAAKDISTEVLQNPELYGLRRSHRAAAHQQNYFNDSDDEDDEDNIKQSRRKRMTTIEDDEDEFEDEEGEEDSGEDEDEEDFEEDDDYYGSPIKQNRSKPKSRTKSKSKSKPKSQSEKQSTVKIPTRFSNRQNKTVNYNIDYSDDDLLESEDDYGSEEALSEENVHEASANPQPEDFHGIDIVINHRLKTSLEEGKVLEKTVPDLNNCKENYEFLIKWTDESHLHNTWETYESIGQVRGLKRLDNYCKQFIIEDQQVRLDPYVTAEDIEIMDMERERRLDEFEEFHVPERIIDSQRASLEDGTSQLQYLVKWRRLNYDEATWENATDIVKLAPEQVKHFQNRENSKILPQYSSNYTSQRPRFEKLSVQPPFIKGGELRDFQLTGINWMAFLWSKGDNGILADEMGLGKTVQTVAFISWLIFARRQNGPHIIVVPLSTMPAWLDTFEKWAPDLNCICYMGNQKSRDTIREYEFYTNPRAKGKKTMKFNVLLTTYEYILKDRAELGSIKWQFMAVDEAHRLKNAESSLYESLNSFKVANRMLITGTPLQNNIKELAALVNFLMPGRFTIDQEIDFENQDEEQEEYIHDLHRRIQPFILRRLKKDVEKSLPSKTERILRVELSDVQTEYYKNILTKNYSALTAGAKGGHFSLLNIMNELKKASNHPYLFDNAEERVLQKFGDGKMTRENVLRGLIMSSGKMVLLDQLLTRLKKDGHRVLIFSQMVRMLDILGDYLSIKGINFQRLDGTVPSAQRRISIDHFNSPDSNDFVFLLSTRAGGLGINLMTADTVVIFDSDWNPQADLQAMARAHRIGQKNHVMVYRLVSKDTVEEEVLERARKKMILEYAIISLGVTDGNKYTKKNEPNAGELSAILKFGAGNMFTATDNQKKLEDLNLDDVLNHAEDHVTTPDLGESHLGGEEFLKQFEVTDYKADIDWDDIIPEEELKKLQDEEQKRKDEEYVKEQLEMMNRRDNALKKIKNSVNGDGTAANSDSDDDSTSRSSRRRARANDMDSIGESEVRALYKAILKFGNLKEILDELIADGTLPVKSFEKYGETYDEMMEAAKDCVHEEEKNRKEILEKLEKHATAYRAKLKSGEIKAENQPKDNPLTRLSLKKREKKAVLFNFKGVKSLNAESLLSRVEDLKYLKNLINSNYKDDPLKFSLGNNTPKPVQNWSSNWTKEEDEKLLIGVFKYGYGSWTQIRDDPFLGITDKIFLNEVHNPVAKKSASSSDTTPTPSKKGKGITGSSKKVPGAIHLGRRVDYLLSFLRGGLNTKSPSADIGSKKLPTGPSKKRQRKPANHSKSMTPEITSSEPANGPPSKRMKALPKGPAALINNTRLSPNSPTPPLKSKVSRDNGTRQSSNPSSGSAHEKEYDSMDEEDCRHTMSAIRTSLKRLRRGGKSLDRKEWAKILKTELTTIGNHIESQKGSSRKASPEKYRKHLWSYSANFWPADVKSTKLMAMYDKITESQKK

Sequence of Protein translocase subunit SecA (Escherichia coli (strain K12)) (P10408 whole entry): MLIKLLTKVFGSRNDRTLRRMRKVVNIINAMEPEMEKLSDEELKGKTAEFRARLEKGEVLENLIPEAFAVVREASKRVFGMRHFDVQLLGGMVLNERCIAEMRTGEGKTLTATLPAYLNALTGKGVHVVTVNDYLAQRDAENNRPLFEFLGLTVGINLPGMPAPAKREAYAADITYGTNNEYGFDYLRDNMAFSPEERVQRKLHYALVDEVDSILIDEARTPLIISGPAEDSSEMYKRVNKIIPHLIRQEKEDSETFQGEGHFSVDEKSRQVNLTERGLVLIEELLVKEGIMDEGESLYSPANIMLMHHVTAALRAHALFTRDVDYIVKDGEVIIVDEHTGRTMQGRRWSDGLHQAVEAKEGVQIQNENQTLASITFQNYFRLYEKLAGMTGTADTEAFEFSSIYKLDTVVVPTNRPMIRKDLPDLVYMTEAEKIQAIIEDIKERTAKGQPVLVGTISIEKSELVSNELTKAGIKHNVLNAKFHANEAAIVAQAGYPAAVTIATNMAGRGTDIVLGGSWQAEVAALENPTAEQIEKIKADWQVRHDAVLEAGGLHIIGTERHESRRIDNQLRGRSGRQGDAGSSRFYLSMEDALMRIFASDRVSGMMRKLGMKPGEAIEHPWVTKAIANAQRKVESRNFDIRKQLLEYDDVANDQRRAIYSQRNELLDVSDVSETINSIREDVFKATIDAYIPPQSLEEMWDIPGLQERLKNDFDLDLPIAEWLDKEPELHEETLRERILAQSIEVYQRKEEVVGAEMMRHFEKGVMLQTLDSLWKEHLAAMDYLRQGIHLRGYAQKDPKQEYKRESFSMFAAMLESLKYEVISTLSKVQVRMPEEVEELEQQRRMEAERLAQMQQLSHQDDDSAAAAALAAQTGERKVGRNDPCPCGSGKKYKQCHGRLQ

| SMILES | Percent Effect [1] [%] | Percent Effect [2] [%] | Percent Effect [3] [%] | Percent Effect [4] [%] | Percent Effect (Trypanosoma cruzi) [%] | Percent Effect [5] [%] | Percent Effect [6] [%] | Percent Effect (Homo sapiens) [%] | Percent Effect [7] [%] | Percent Effect [8] [%] | Percent Effect [9] [%] |
| --- | --- | --- | --- | --- | --- | --- | --- | --- | --- | --- | --- |
| O=C(CC1CCCCC1)N1CCN(C(=O)NCc2ccccn2)CC1 | -3.1 | 10.4 | 1.16 | -0.668 | 1.86 | 1.05 | 6.39 | -4.56 | 4.76 | -16.5 | -15 |
| CN(Cc1cccc(F)c1)S(=O)(=O)N1CCOCC1 | -1.93 | 7.89 | 1.93 | -0.448 | -0.876 | -1.18 | 24.4 | 9.7 | 2.13 | 13 | -6.29 |
| CCc1ccc(CN2CCCC(CO)(CCOC)C2)cc1 (stereo unspecified) | -2.06 | -5.41 | -3.48 | -7.57 | -4.79 | -6.7 | -0.258 | -5.11 | -1.07 | 1.24 | 1.15 |
| Cc1nn(C)cc1C(=O)Nc1cccc(CN2CCC(CO)CC2)c1 | -3.16 | 18.4 | -4.72 | -21.7 | 3.41 | 26 | 8.53 | 28.8 | 1.06 | 15.6 | -7.09 |
| CSCC(CCO)NC(=O)Nc1cccc(Br)c1 (stereo unspecified) | -3.42 | 2.74 | 8.84 | -3.56 | -3.53 | 3.18 | 17.2 | 6.61 | 0 | 2.5 | -2.08 |
| CCc1cc(=O)[nH]c2nnc(SCC(=O)OC)n12 | 0.274 | 16.4 | -5.37 | -14.2 | 3.72 | 18.2 | 15.6 | -0.951 | 6.45 | 17.5 | -6.44 |
| COc1ccccc1OCc1cc(C(=O)N2CC=CC2C(C)C)n[nH]1 (stereo unspecified) | 0.254 | 1.39 | -2.81 | 9.42 | 2.82 | 8.83 | 11.9 | -13.9 | 5.26 | 7.69 | -2.27 |
| CCn1cc(NC(=O)NCC2(N3CCOCC3)CCSC2)cn1 (stereo unspecified) | -1.63 | 13.5 | 2.58 | 16.6 | 1.74 | 13.8 | 17.2 | -1.24 | 6.88 | 7.32 | -4.92 |
| COc1ccccc1C1CNC(=O)c2nc(-c3ncc[nH]3)[nH]c2C1 (stereo unspecified) | -0.895 | 16.2 | -2.89 | 12.1 | 7.14 | 4.29 | 14.3 | 20.7 | 14.3 | 29.3 | -3.23 |
| Cc1ccc(CCNC(=O)N2CCCC(Cc3nccn3C)C2)cn1 (stereo unspecified) | -5.16 | 0 | -1.4 | 2.27 | 4.49 | -2.5 | 9.89 | 16.9 | 7.92 | 13.4 | -0.907 |
| CNC(=O)c1ccc(CN2CCC(N(C)Cc3noc(C)n3)C2)cc1 (stereo unspecified) | -2.92 | 18.2 | -3.53 | -3.54 | -2.25 | 4.42 | 15.9 | 22.1 | -1.91 | 14.1 | -19.2 |

Source: ChEMBL document CHEMBL3988442, “University of Dundee, Small-Polar-MMV Screening Library” (2021)
